# Measured values published in PubChem BioAssay (EPA / NIEHS).
# The source made the active and inactive calls. The calls were made as follows: active = hit-call score of the fitted dose curve at least 0.9, where 1 is the maximum; inactive = score below 0.9.
# Biological target: Hypoxia-inducible factor 1-alpha (Homo sapiens) (UniProt Q16665)
# Test: ATG_HIF1a_CIS: Attagene CIS-FACTORIAL HepG2 Assay for human Hypoxia Inducible Factor 1 (HIF1A) (AID 2282951)
# Conditions: HepG2 Attagene cis-factorial HIF1a reporter transcription; actives raise or lower the signal
# Description: ATG_CIS is a cell-based, multiplexed-readout assay that uses HepG2, a human liver cell line, with measurements taken at 24 hours after chemical dosing in a 24-well plate.ATG_HIF1a_CIS is one of 52 assay component(s) measured or calculated from the ATG_CIS assay. It is designed to make measurements of mRNA induction, a form of inducible reporter, as detected with fluorescence intensity signals by Reverse transcription polymerase chain reaction (RT-PCR) and Capillary electrophoresis technology.Data from the assay component ATG_HIF1a_CIS was analyzed into 1 assay endpoint. This assay endpoint, ATG_HIF1a_CIS, was analyzed with bidirectional fitting relative to DMSO as the negative control and baseline of activity. Using a type of inducible reporter, measures of mRNA for gain or loss-of-signal activity can be used to understand the reporter gene at the transcription factor-level as they relate to the gene HIF1A. Furthermore, this assay endpoint can be referred to as a primary readout, because this assay has produced multiple assay endpoints where this one serves a reporter gene function. To generalize the intended target to other relatable targets, this assay endpoint is annotated to the dna binding intended target family, where the subfamily is basic helix-loop-helix protein.
# Human liver HepG2 cells are transiently transfected with multiple reporter transcription units (MRTUs) in 6-well plates using FuGene 6 reagent (Roche; 3 ml FuGene/1 mg DNA). The MRTU constructs are regulated by a cis-regulating element (promoter). […] A major difference between the CIS and TRANS system is that in CIS activities of endogenous TFs are measured, whereas the TRANS assay evaluates changes in activities of exogenous, chimeric NR-Gal4 proteins. […] At the end of 24 hour incubation, total RNA was isolated using TriZol reagent (Invitrogen). The isolated RNA is then reverse-transcribed using oligo(dT) primer and Mo-MLV reverse transcriptase (Invitrogen) with DNAse I (Ambion) treatment for 30 min. The one-tenth of the produced cDNA was amplified by PCR using Taq DNA polymerase (Invitrogen) and two reporter sequence-specific primers. The PCR products were fluorescently labeled by primer extension with 6-arboxyfluorescein (6-FAM) 5'-labeled reporter sequence-specific primer (2 min at 95 C, 20 s at 68 C and 10 min at 72 C) and these products were digested with 5U of HpaI (New England Biolabs) for 2h at 37 C. The fragments were purified using Qiaquick PCR columns (Qiagen), analyzed on an ABI 3130xL genetic analyzer (Applied Biosystems) with peak positions identified by using a set of X-rhodamine (ROX)-labeled MapMarker1000 molecular weight standards (BioVentures). The raw capillary electrophoresis data was processed using Attagraph software (Attagene).
# Hypoxia-inducible factor 1-alpha (Homo sapiens), sequence (Q16665 whole entry, looked up): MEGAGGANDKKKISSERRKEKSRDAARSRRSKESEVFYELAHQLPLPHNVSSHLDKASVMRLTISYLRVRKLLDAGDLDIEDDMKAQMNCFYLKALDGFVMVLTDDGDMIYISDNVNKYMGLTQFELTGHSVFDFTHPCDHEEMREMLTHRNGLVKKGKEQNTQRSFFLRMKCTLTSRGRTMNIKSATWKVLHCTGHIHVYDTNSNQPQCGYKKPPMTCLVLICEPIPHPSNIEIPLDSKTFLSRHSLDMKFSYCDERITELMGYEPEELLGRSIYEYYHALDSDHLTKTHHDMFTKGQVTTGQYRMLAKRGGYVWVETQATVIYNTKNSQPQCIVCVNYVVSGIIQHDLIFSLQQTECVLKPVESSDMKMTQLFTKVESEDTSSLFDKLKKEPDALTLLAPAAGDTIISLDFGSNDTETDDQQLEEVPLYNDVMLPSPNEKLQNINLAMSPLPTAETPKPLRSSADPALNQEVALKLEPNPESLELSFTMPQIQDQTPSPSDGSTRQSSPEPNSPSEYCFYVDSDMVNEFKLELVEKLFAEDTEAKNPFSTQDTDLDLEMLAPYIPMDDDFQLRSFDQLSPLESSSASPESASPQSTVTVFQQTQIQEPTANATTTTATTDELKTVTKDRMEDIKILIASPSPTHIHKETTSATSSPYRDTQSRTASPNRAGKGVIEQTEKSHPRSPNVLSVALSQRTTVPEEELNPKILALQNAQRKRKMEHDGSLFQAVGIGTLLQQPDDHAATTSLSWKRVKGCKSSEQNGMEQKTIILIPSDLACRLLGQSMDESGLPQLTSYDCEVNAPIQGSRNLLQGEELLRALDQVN
SMILES,outcome,AC50
CCC1CCC(=O)O1 (stereo not given),inactive,–
CCCC=NO,inactive,–
O=P(O)(Oc1ccccc1)Oc1ccccc1,inactive,–
C=CC(=O)OCC(CC)CCCC (stereo not given),inactive,–
CCOP(=O)(OCC)OCC,inactive,–
O=C(CCN1CC1)OCC(CO)(COC(=O)CCN1CC1)COC(=O)CCN1CC1,inactive,–
Nc1ccc(Cl)c(Cl)c1,inactive,–
O=[N+]([O-])O.O=[N+]([O-])O.[Cd],inactive,–
[Cl][Sb]([Cl])[Cl],inactive,–
O=C1C(Cl)=C(Cl)C(=O)C(Cl)=C1Cl,–,100 µM (active)
CN1C[C@H](C(=O)N[C@]2(C)O[C@@]3(O)[C@@H]4CCCN4C(=O)[C@H](Cc4ccccc4)N3C2=O)C=C2c3cccc4[nH]cc(c34)C[C@H]21,inactive,–
Cc1ccccc1CCl,inactive,–
CC(C)CCCCCCCOC(=O)c1ccccc1C(=O)OCCCCCCCC(C)C,inactive,–
CC(C)C#N,inactive,–
O=C(O)C(Br)Br,inactive,–
O=CNC(N1CCN(C(NC=O)C(Cl)(Cl)Cl)CC1)C(Cl)(Cl)Cl (stereo not given),inactive,–
CC(C)(O)C#N,inactive,–
CCCOC(=O)c1ccccc1C(=O)OCCC,inactive,–
CCc1cc(C)cc(CC)c1-c1c(OC(=O)C(C)(C)C)n2n(c1=O)CCOCC2,inactive,–
C=CCO,inactive,–

SMILES,outcome,AC50
CCCCCCCCCCCC#N,inactive,–
C=Cc1cccc(CCl)c1,inactive,–
Cc1cc(C)c(C2=C(OC(=O)CC(C)(C)C)C3(CCCC3)OC2=O)c(C)c1,inactive,–
O=C(O)COc1ccccc1,inactive,–
C=C(Cl)CCl,inactive,–
N#CC(c1ccccc1)c1ccccc1,inactive,–
CCCCOP(=O)(O)OCCCC,inactive,–
CN(C)N,inactive,–
C=CC(=O)OC,inactive,–
COc1cc(OC)c(OC)cc1C=O,inactive,–
C#CC1(O)CCCCC1,inactive,–
COC(C)(C)CCC[C@H](C)C/C=C/C(C)=C/C(=O)OC(C)C,inactive,–
Cc1ccc(C)c2ccccc12,inactive,–
Oc1cc(Cl)ccc1Cl,inactive,–
SCc1ccco1,inactive,–
O=C(O)CCCc1ccc(N(CCCl)CCCl)cc1,inactive,–
Clc1ccc(-c2ccccc2)cc1,inactive,–
Nc1ccc(-c2ccc(N)c(N)c2)cc1N,inactive,–
CCCCOC(=O)CCC(=O)OCCCC,inactive,–
CCOC(=O)COc1ccc(Cl)cc1Cl,inactive,–
